NR3A LBD binder: binders of NR3A ligand-binding domain, primary screen, biophysical, differential scanning fluorimetry, uHTS | AID 1259313, 2017 | Tm shift relative to glycine control, % at 25 µM | Glutamate receptor ionotropic, NMDA 3A (GRIN3A) ligand-binding domain | NR3A LBD differential scanning fluorimetry, Tm shift; 0% = protein alone, 100% = glycine-bound protein | 340,000 compounds, 2.5% hits;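 active = melting temperature shift of at least 10% of the positive control shift, at one fixed dose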
esBAF inh: Bmi1 luciferase reporter increase in mESCs, primary screen, esBAF inhibitor project, mouse ES cells, Bmi1 luciferase knock-in, single point; 24 h; 100% = twice the neutral-well signal; reporter increase, % at 12.5 µM; 350,000 compounds, 2% hits; AID 602393, 2012; in the data active = activation above about 40%;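 note: a rise in the Bmi1 reporter signal indicates esBAF inhibition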
SKN-1 block: suppressors of acrylamide-induced Pgst-4::GFP reporter in worms, primary screen, SKN-1 inhibitor project, whole organism, uHTS, GFP/RFP fluorescence ratio, strain VP596 | C. elegans VP596 Pgst-4::GFP/RFP ratio, 24 h | inhibition, % at 21.8 µM | 360,000 compounds, 0.49% hits;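 active = interference check ratio from 0.5 to 1.5 plus GFP to RFP signal ratio inhibition reaching or exceeding a fixed threshold, cut at about 30% in these data, passing the limit was not always enough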
Vif imaging: HIV Vif self-association inhibitors, primary screen, imaging, HEK293T, single point | HEK293T cells, Vif self-association by quenched fluorescence, 24 h | inhibition, % at 7.49 µM | AID 602346, 2012 | 340,000 compounds, 0.35% hits; in the data active = inhibition above about 50%, passing the limit was not always enough
NadD block: inhibitors of S. aureus NadD, primary screen, biochemical, colorimetric, uHTS. Nicotinate-nucleotide adenylyltransferase NadD (Staphylococcus aureus N315). purified NadD enzyme, colorimetric absorbance read-out. inhibition, % at 20 µM. 360,000 compounds, 0.78% hits. AID 602399, 2012; in the data active = inhibition above about 26%
SMARCA2 act: SMARCA2 (BRM) function activators, primary screen, cell-based, luminescence, high throughput. MG213 cells, MMTV-luciferase reporter, dexamethasone, overnight. activation, % at 9.1 µM. 370,000 compounds, 1% hits; in the data active = activation above about 7.8%
Of the large screens only hits and unclear results are named; the others gave an inactive call. In the library only some 5.2% were active in any assay of this set; here they are far more common.

Cc1cccc2c(N=NC(=O)c3ccc(NS(=O)(=O)c4cccs4)cc3)c(O)[nH]c12	NadD block 61
O=C1CCCCC1C(=O)c1cn(-c2ccc(Cl)c(Cl)c2)nn1 (stereo not given)	esBAF inh 63
Cc1ccc(NCN2C(=O)C(=O)c3ccccc32)nc1	NR3A LBD binder 13
Cc1cc(Cl)ccc1OCC(=O)NNC(=O)C1CCN(c2ncnc3sc(C)c(C)c23)CC1	none
Cc1ccc(-c2csc(NC(=O)c3ccno3)n2)cc1	esBAF inh 60, SKN-1 block 37
CCCSCCCNC(=O)c1ccc(NC(=O)C2=CSCCO2)cc1	esBAF inh 54.9
O=C(Nc1nc2ccccc2s1)C1c2ccccc2Oc2ccccc21	NR3A LBD binder 11 (no result: esBAF inh)
CNC(=O)C[C@H]1CC[C@@H]2[C@H](COc3ccc(NC(=O)c4cccc(F)c4)cc3C(=O)N2C)O1	none (no result: NR3A LBD binder, SKN-1 block, Vif imaging, NadD block, SMARCA2 act)
O=c1oc2ccc(Cl)cc2cc1-c1ccccc1	NR3A LBD binder 14 (no result: esBAF inh)
N#CCc1ccc(OC(=O)c2cccnc2Cl)cc1	esBAF inh 60
Cc1ccc(S(=O)(=O)N[C@H](C(=O)OCC(=O)NC(=O)C2CCCCC2)C(C)C)cc1	NR3A LBD binder 23
O=C(CSc1nnc(-c2n[nH]c3ccccc23)n1-c1ccccc1)Nc1cccc(Cl)c1	NR3A LBD binder 22 (no result: Vif imaging)
CN(c1ccc(C(=O)N2CCOCC2)cc1[N+](=O)[O-])C1CCCCC1	esBAF inh 57
Brc1ccc(-c2noc(-c3ccccn3)n2)o1	SKN-1 block 66 (no result: esBAF inh)
COc1ccccc1-n1c(=O)c(C#N)c(-c2ccc([N+](=O)[O-])cc2)c2cc(C(=O)c3cc(F)ccc3O)cnc21	none (no result: esBAF inh)
Cc1cc(C(=O)NCCc2ccccc2)ccc1[N+](=O)[O-]	none
C=CCNC(=O)c1ccc(-c2nc(-c3ccccc3)cs2)cc1	none (no result: esBAF inh)
C[C@H](CO)N1C[C@H](C)[C@H](CN(C)CC2CCCC2)Oc2ncc(C#Cc3ccccn3)cc2C1=O	none (no result: NR3A LBD binder, SKN-1 block, Vif imaging, NadD block, SMARCA2 act)
Cc1ccc(SCC(=O)Nc2cccc(-c3nnc(-c4ccco4)o3)c2)cc1	none (no result: esBAF inh)
COc1ccc(CNC(=O)CSc2nc(-c3ccccc3)cc(-c3cccs3)c2C#N)cc1	none
COc1ccc(NC(=O)Nc2ccc3c(c2)[C@@H]2C[C@@H](CC(=O)NC4CCCCC4)O[C@@H](CO)[C@@H]2O3)cc1	none (no result: NR3A LBD binder, SKN-1 block, Vif imaging, NadD block, SMARCA2 act)
COc1ccccc1C(=O)NCC(=O)N1CCN(S(=O)(=O)c2ccc3c(c2)OCCO3)CC1	NR3A LBD binder 13
Cc1csc(NC(=O)Cc2c[nH]c3ccccc23)n1	esBAF inh 61
CCN(CC)Cc1c(C(=O)N/N=C/c2cccc3ccccc23)nnn1-c1nonc1N	none
COc1cccc(NC(=O)c2ccc(-c3ccc([N+](=O)[O-])cc3)o2)c1	NR3A LBD binder 17 (no result: esBAF inh)
C[C@@H]1CCCCO[C@H](CN(C)Cc2ccncc2)[C@@H](C)CN([C@@H](C)CO)C(=O)c2cc(NC(=O)Nc3ccc(F)cc3)ccc2O1	none (no result: NR3A LBD binder, SKN-1 block, Vif imaging, NadD block, SMARCA2 act)
CCOC(=O)N1CCN(C(=O)c2cc(COc3cccc(C(F)(F)F)c3)on2)CC1	NR3A LBD binder 25 (no result: esBAF inh, Vif imaging)
COc1ccc(NC(=O)N(C)C[C@@H]2Oc3ccc(NS(=O)(=O)c4c(C)noc4C)cc3CC(=O)N([C@H](C)CO)C[C@@H]2C)cc1	none (no result: NR3A LBD binder, SKN-1 block, Vif imaging, NadD block, SMARCA2 act)
O=C(C[C@@H]1CC[C@@H]2[C@H](COC[C@@H](O)CN2C(=O)Nc2ccc(Cl)cc2)O1)NC1Cc2ccccc2C1	none (no result: NR3A LBD binder, SKN-1 block, Vif imaging, NadD block, SMARCA2 act)
CCCn1c(=O)[nH]c(=O)c2c1nc(-c1ccc(C#N)cc1)n2CCOC	none
Cc1ccc(S(=O)(=O)N(C)C[C@H]2OCCCC[C@H](C)Oc3ccc(NS(C)(=O)=O)cc3C(=O)N([C@H](C)CO)C[C@@H]2C)cc1	none (no result: NR3A LBD binder, SKN-1 block, Vif imaging, NadD block, SMARCA2 act)
